PubChem BioAssay (NCATS)
Several values for one entry are separate records, joined by “and”; a condition that tells them apart may be missing. Identical values can stand only once. Inconclusive results are not listed. Entries that show only a call come without a potency. Activity calls are given as the source filed them. Unless noted, calls come from the whole dose curve; as a rule, active = well fitted curve in the direction sought with a large enough effect; inconclusive = small, poorly fitted or top-dose-only effect, or another doubt; inactive = no such curve, though single readings can be large; an effect the other way counts as inactive or inconclusive.

What was measured:
[1] = biological target: Vitamin D3 receptor (Homo sapiens) (UniProt P11473); experiment: qHTS assay for small molecule agonists of vitamin D receptor signaling (AID 588543; calls by dose curve)
How it was run: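 Measured: β-lactamase reporter activity (CCF4, 405 nm excitation, 460/530 nm emission) in HEK293T VDR-UAS-bla cells after 16 h compound exposure at 37 °C. Normalization against 50 nM 1α,25-dihydroxyvitamin D3 and DMSO; Hill-fit EC50.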

[2] = biological target: Thyroid hormone receptor beta (Homo sapiens) (UniProt P10828); experiment: qHTS assay for small molecule agonists of thyroid hormone receptor beta signaling (AID 588545; calls by dose curve)
How it was run: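 Beta-lactamase reporter activity under TR response element control is measured in HEK 293 cells after 18 hrs compound exposure. Signal is ratiometric CCF4 fluorescence, 460/530 nm.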

[3] = qHTS assay for small molecule antagonists of retinoid X receptor alpha signaling (AID 588546; active = well fitted inhibition curve with a large enough effect in the signal ratio, with a control signal flat, not every such curve was filed as active; the % refers to the signal ratio;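 note: cells stimulated with 9-cis-retinoic acid as agonist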); settings: HEK293T RXRa-UAS-bla, beta-lactamase ratio, antagonist mode; measured here: W530 green channel, cytotoxicity proxy
How it was run: (§1)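 Beta-lactamase reporter inhibition, read as CCF4 fluorescence ratio (ex 405, em 460/530 nm) after 2 h at RT. HEK293T UAS-bla cells, 2500/well, were stimulated with 9-cis-RA at 500 or 100 nM final alongside test compound for 18 h at 37 C.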

[4] = biological target: Retinoic acid receptor RXR-alpha (Homo sapiens) (UniProt P19793); experiment: as above; settings: HEK293T RXRa-UAS-bla, beta-lactamase ratio, antagonist mode
How it was run: as §1

[5] = biological target: Thyroid hormone receptor beta (Homo sapiens) (UniProt P10828); experiment: qHTS assay for small molecule antagonists of thyroid hormone receptor beta signaling (AID 588547; active = well fitted inhibition curve with a large enough effect in the signal ratio, with a control signal flat, not every such curve was filed as active; the % refers to the signal ratio;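 note: cells stimulated with 0.4 nM T3 agonist during compound exposure; series mostly up to about 77 µM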); settings: TR-UAS-bla HEK293, beta-lactamase ratio, antagonist mode, 18 h
How it was run: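 Inhibition of T3-driven (0.4nM final) beta-lactamase reporter activity was measured over 0.59 nM to 92 uM compound after 18 h at 37 C. The cells were GripTite HEK293 TR-UAS-bla in charcoal/dextran-stripped serum, with CCF4 ratio read-out and IC50 from Hill fits.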

[6] = biological target: Voltage-gated inwardly rectifying potassium channel KCNH2 (Homo sapiens) (UniProt Q12809); experiment: qHTS Assay for Small Molecule Inhibitors of the Human hERG Channel Activity (AID 588834);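 note: top concentration of the series differs between compounds; lower thallium flux fluorescence means stronger hERG block; nearly all actives have a fitted effect of over 50% in size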
How it was run: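 Blockade is seen as reduced FluxOR thallium-flux fluorescence in U2OS cells expressing hERG from a BacMam construct, in Opti-MEM with 2% FCS. Concentration-response data fitted to the Hill equation for AC50.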

[7] = qHTS assay for small molecule disruptors of the mitochondrial membrane potential - 1 hr assay (AID 651754; calls by dose curve; note: nearly all actives have a fitted effect of over 35% in size)
How it was run: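 HepG2 cells, attached overnight at 37C, were exposed to compound or DMSO vehicle for 1 hr at 37C, 5% CO2, then stained with Mito-MPS dye for 30 min. Red aggregate versus green monomer fluorescence reports membrane potential.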

[8] = qHTS assay for small molecule disruptors of the mitochondrial membrane potential - 5 hr assay (AID 651755; calls by dose curve; note: nearly all actives have a fitted effect of over 40% in size)
How it was run: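 HepG2, 2,000 cells/well, overnight attach; cpd or DMSO 5 hr, 37C/5% CO2; Mito-MPS 30 min 37C; fluor 490/535 + 540/590 nm.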

[9] = biological target: Tumor necrosis factor (Homo sapiens) (UniProt P01375); experiment: qHTS assay to identify small molecules that stimulate Tumor Necrosis Factor-alpha (TNF-alpha) secretion (AID 651757; active = well fitted curve in the direction sought with a large enough effect in the signal ratio; the % refers to the signal ratio)
How it was run: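 THP-1 cells were exposed to compounds for 17 hrs at 37 C, after which secreted TNF-alpha was measured by homogeneous HTRF (TR-FRET) using cryptate- and XL665-labeled anti-TNF-alpha antibodies, read after 3 hr at room temperature.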

[10] = qHTS assay for environmental chemicals that activate the Aryl hydrocarbon Receptor (AhR) signaling pathway (AID 651777); settings: 1A2-DRE human hepatoma cells, luciferase, 24 h; activation: stronger effect = higher value; note: nearly all actives have a fitted effect of over 15% in size
How it was run: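 Following a 24 hr incubation with test chemicals at 37 C and 5% CO2, 1A2-DRE human hepatoma cells received One-Glo reagent; after 30 min at room temperature, luciferase output reflected CYP1A2 induction via AhR.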

[11] = biological target: Peroxisome proliferator-activated receptor alpha (Homo sapiens) (UniProt Q07869); experiment: qHTS assay for small molecule agonists of the peroxisome proliferator-activated receptor alpha (PPARalpha) signaling pathway (AID 651778); settings: PathHunter PPARalpha complementation, chemiluminescence, 6 h; stronger effect = higher value
How it was run: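 Chemiluminescence from complemented enzyme reported PPARalpha activation in cells after 6 hr of compound treatment at 37 C. The detection reagent was incubated for 60 min at room temperature, and compounds were scored as agonists.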

[12] = biological target: Nuclear receptor ROR-gamma (Homo sapiens) (UniProt P51449); experiment: qHTS assay for small molecule antagonists of the retinoid-related orphan receptor gamma (ROR-gamma) signaling pathway (AID 651802); note: series mostly up to about 92 µM; nearly all actives have a fitted effect of over 60% in size
How it was run: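 CHO cells carrying TET-inducible ROR-gamma and an ROR response element–luciferase reporter were exposed to compound, then induced with doxycycline. After 16hr at 37C, luminescence was read; lower signal indicates antagonism.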

[13] = qHTS assay for small molecule agonists of the antioxidant response element (ARE) signaling pathway measured by Nrf2-dependant transcriptional activity (AID 720636; active = well fitted curve in the direction sought with a large enough effect in the repeat runs; an effect the other way counts as inactive or inconclusive;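 note: HepG2 cells with an ARE-driven luciferase reporter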)
How it was run: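 ONE-Glo luminescence, read 30 min after reagent addition at room temperature, reflected ARE reporter activity in HepG2 cells that had been incubated with compound for 16 hr at 37 C in 1% dialyzed FBS.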

[14] = qHTS assay for small molecule antagonists of the retinoid-related orphan receptor gamma (ROR-gamma) signaling pathway - cell viability counter screen (AID 720652; active = well fitted curve in the direction sought with a large enough effect in the repeat runs; an effect the other way counts as inactive or inconclusive;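 note: series mostly up to about 92 µM; compound exposure lasted 16 hr before ATP read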)
How it was run: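 Counter screen in CHO cells carrying TET-inducible ROR-gamma and an ROR response element-luciferase reporter; cells plated 5 hr, compound pinned, doxycycline added, then 16 hr at 37 C. Viability read as intracellular ATP by CellTiter-Glo luminescence.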

[15] = qHTS assay for small molecule agonists of the antioxidant response element (ARE) signaling pathway measured by Nrf2-dependant transcriptional activity - cell viability counter screen (AID 720653; active = well fitted curve in the direction sought with a large enough effect in the repeat runs; an effect the other way counts as inactive or inconclusive); settings: ARE-bla HepG2 viability, CellTiter-Glo ATP luminescence, 16 h; stronger effect = lower value
How it was run: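 Cytotoxicity counter screen: intracellular ATP quantified by CellTiter-Glo luminescence in the same ARE-bla HepG2 plates, after 16 h compound exposure and a 2 h beta-lactamase substrate step.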

[16] = qHTS assay for cell viability of HEK293 cells (AID 743288); settings: ATP luminescence (CellTiter-Glo), 18 h; max response: stronger effect = lower value; note: nearly all actives have a fitted effect of over 50% in size
How it was run: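 Luminescent ATP quantitation served as the viability read-out. Cells (parental HEK293, 2,000/well) received compounds after at least 5 h at 37 C and were exposed for 18 h before a 30 min room-temperature reagent step.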

[17] = biological target: Rap guanine nucleotide exchange factor 3 (Homo sapiens) (UniProt O95398); experiment: Confirmatory qHTS for agonist of cAMP-regulated guanine nucleotide exchange factor 3 (EPAC1) (AID 1645881);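 note: EPAC1 catalysed release of BODIPY-GDP from Rap1B seen as fluorescence loss; nearly all actives have a fitted effect of over 75% in size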
[18] = biological target: Rap guanine nucleotide exchange factor 4 (Homo sapiens) (UniProt Q8WZA2); experiment: Confirmatory qHTS for agonist of cAMP-regulated guanine nucleotide exchange factor 4 (EPAC2) (AID 1645884);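 note: nucleotide exchange releases bodipy-GDP from Rap1 and this lowers its fluorescence; nearly all actives have a fitted effect of over 65% in size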
[19] = biological target: Rap guanine nucleotide exchange factor 4 (Homo sapiens) (UniProt Q8WZA2); experiment: Confirmatory qHTS for antagonist of cAMP-regulated guanine nucleotide exchange factor 4 (EPAC2) (AID 1645885); note: potency is the fitted concentration of half-maximal effect; nearly all actives have a fitted effect of over 25% in size
[20] = biological target: Rap guanine nucleotide exchange factor 3 (Homo sapiens) (UniProt O95398); experiment: Counterscreen qHTS for antagonist of cAMP-regulated guanine nucleotide exchange factor 3 (EPAC1) (AID 1645888);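 note: fluorescence loss as bound BODIPY-GDP is released from Rap1B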
How it was run: (§2)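 Rap1B-BODIPY-GDP 250 nM + GDP 50 uM; cpds 7-pt, final 9.74 nM–152 uM (activator mode) or from 7.32 nM upwards (inhibitor mode); RT; FI 480/540 nm at 5 and 30 min, then ± cAMP, reread.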

[21] = biological target: Rap guanine nucleotide exchange factor 3 (Homo sapiens) (UniProt O95398); experiment: Counterscreen qHTS for agonist of cAMP-regulated guanine nucleotide exchange factor 3 (EPAC1) (AID 1645889); note: nearly all actives have a fitted effect of over 40% in size
How it was run: as §2

[22] = biological target: Nuclear receptor subfamily 1 group I member 2 (Rattus norvegicus) (UniProt Q9R1A7); experiment: qHTS assay for small molecule activators of the rat pregnane X receptor (rPXR) signaling pathway (AID 651751; call rule not given here); settings: rPXR reporter cells, luciferase (One-Glo), 24 h
[23] = qHTS assay for small molecule activators of the human pregnane X receptor (PXR) signaling pathway (AID 720659; call rule not given here)

Thyroid hormone receptor beta (Homo sapiens), sequence (P10828 whole entry, looked up): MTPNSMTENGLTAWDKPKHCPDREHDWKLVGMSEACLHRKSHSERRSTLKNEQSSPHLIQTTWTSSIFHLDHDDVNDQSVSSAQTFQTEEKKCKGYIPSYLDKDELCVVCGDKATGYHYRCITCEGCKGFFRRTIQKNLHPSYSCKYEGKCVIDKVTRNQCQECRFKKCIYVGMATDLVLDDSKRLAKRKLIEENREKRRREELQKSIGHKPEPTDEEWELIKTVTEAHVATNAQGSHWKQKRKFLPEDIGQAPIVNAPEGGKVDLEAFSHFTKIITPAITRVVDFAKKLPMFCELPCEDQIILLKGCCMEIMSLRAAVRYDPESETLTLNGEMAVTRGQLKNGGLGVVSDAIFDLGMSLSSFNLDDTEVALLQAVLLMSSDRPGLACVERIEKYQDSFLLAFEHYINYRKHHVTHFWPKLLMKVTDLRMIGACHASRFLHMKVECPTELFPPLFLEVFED
Peroxisome proliferator-activated receptor alpha (Homo sapiens), sequence (Q07869 whole entry, looked up): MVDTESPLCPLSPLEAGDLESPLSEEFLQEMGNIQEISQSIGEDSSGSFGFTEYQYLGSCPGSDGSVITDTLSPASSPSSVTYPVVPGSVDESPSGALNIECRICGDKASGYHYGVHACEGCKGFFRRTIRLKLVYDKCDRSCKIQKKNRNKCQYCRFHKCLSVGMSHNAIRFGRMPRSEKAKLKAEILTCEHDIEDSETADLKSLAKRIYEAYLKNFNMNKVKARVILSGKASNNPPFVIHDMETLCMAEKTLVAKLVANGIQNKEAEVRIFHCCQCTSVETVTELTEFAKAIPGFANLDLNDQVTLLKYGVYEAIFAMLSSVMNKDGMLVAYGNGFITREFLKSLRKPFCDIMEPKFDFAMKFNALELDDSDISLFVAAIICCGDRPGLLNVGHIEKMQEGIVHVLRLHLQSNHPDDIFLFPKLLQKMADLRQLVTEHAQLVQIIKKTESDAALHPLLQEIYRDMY
Nuclear receptor subfamily 1 group I member 2 (Rattus norvegicus), sequence (Q9R1A7 whole entry, looked up): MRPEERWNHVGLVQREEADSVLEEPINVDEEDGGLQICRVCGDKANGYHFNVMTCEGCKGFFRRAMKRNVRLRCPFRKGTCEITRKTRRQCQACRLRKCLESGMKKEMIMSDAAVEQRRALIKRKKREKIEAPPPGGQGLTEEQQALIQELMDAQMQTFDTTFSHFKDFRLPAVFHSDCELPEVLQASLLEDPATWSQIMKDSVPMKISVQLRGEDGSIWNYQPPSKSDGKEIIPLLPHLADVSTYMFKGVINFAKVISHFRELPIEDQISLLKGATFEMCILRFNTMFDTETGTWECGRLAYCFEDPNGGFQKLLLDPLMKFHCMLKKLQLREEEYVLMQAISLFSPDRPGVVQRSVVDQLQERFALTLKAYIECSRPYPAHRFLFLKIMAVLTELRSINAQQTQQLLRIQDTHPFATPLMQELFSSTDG
Rap guanine nucleotide exchange factor 4 (Homo sapiens), sequence (Q8WZA2 whole entry, looked up): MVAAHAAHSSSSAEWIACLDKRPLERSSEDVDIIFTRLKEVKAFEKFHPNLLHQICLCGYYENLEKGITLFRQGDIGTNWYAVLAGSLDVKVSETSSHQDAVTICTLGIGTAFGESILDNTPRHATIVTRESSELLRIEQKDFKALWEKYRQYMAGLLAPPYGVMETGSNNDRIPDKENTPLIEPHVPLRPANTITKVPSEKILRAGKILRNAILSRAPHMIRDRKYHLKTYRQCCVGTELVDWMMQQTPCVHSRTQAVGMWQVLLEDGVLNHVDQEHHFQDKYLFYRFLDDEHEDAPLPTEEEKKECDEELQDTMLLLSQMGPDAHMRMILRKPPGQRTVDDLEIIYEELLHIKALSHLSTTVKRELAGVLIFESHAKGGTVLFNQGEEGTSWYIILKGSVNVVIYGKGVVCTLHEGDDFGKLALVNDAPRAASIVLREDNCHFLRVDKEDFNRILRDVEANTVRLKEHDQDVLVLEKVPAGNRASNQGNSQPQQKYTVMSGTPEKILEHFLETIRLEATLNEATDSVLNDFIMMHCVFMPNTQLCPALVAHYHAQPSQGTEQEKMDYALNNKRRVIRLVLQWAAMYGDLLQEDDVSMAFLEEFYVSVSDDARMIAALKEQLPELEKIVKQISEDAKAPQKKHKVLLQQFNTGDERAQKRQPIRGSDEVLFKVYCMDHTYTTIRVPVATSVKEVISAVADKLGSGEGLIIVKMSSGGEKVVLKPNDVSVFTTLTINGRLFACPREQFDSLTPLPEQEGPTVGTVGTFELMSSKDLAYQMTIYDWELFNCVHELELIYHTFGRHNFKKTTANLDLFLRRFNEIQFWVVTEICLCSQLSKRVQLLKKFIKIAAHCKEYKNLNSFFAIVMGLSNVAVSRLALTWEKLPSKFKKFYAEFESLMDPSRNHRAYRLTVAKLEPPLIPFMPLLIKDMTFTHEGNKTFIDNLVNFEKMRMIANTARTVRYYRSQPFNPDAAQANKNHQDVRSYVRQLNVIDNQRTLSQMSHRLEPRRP
Rap guanine nucleotide exchange factor 3 (Homo sapiens), sequence (O95398 whole entry, looked up): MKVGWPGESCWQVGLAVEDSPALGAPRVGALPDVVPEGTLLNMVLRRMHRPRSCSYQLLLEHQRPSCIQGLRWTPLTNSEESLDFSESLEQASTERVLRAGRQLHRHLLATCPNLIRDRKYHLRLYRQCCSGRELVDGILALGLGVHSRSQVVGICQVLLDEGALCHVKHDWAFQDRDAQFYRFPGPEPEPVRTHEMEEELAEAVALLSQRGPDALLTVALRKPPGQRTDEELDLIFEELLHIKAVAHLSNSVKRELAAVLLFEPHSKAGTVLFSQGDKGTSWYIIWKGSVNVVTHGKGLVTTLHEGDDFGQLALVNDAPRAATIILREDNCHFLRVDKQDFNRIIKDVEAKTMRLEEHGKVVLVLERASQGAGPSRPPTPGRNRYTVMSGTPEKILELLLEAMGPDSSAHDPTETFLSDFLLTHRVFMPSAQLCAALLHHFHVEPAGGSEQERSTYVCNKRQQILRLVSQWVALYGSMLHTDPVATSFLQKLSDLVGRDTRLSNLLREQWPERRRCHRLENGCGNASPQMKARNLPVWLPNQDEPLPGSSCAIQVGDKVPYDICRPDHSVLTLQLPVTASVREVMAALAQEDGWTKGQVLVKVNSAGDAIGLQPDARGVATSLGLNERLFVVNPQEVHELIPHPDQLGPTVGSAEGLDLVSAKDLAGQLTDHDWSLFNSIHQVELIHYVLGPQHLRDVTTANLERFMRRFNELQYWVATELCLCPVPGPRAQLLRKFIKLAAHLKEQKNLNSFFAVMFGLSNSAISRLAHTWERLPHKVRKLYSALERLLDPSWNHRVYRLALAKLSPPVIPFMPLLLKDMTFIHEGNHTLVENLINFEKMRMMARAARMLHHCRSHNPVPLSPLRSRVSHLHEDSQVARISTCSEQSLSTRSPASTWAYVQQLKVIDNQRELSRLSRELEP
Vitamin D3 receptor (Homo sapiens), sequence (P11473 whole entry, looked up): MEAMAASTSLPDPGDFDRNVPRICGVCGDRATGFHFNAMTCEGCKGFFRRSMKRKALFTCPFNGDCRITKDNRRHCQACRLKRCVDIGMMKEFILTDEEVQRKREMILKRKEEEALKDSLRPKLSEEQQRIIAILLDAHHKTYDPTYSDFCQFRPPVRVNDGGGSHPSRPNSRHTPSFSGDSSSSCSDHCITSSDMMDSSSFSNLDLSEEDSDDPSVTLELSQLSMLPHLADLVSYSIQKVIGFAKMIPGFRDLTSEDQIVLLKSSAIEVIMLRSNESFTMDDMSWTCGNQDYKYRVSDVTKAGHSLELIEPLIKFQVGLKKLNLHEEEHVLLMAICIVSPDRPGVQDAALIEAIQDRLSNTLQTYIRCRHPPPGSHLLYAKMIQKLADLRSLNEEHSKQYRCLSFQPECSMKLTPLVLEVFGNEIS
Voltage-gated inwardly rectifying potassium channel KCNH2 (Homo sapiens), sequence (Q12809 whole entry, looked up): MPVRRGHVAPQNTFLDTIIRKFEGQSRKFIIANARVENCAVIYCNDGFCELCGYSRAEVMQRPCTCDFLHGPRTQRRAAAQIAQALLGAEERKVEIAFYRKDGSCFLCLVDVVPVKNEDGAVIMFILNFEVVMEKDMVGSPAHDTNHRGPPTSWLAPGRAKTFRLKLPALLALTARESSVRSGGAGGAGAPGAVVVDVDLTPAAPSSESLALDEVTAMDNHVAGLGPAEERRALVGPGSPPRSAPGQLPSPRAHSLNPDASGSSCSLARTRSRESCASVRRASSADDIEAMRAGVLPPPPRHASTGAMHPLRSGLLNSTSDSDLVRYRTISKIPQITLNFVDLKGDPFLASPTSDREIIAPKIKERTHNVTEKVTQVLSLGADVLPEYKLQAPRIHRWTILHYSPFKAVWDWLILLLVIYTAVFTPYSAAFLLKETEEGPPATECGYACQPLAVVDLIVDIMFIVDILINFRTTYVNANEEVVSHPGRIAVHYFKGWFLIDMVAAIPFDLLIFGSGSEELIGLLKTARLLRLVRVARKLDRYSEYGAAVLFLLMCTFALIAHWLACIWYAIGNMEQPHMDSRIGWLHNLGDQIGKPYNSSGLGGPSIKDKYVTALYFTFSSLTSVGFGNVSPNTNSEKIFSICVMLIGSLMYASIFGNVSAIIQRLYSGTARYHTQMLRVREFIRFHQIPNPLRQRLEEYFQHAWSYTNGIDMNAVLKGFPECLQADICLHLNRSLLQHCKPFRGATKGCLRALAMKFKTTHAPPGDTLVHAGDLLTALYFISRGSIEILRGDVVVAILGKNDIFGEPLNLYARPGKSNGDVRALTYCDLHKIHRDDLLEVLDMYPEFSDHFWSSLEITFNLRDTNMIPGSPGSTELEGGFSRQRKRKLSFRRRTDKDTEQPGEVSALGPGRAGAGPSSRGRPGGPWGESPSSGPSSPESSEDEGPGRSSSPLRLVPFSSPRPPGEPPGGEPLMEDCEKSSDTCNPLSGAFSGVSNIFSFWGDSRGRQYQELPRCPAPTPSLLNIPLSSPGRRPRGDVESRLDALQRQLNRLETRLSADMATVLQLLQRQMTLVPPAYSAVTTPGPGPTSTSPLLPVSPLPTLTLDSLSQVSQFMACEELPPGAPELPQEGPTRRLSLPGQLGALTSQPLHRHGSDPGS

SMILES: Clc1cc(Cl)c(-c2cc(Cl)c(Cl)cc2Cl)cc1Cl
- outcome [1]: inactive
- outcome [2]: inactive
- max response [3]: 9.9%
- max response [4]: 12.5% (inactive)
- activity change % (negative = inhibition) [5]: -3% (inactive) and 18.9% (inactive)
- Potency [6]: inactive
- Potency [7]: inactive
- Potency [8]: inactive
- outcome [9]: inactive
- activation [10]: -0.0322% (inactive) and 0.521% (inactive)
- max response [11]: -1.16% (inactive) and 9.79% (inactive)
- Potency [12]: inactive
- outcome [13]: inactive
- Potency [14]: inactive
- max response [15]: -2.79% (inactive) and -2.97% (inactive)
- max response [16]: -28.5% (inactive) and -15.8% (inactive)
- Potency [17]: inactive
- Potency [18]: inactive
- Potency [19]: 4.78 µM (active)
- outcome [20]: inactive
- Potency [21]: inactive
- max response [22]: 2.83% (inactive) and 5.76% (inactive)
- outcome [23]: inactive
